Hit rate of the full screen: of about 69,000 compounds, about 8,600 (12%) showed an effect of 50% or more. The sample holds strong results, similar compounds and a random draw of the others, so the mix is not that of the screen.
These compounds were tested on Plasmodium berghei (assay: Screen against P. berghei liver stage (PbLuc), transformed with Luciferase, at 10uM). Conditions: tested at 10 uM.
Assay type: functional, HepG2
Work on `COc1ccc(OC)c(C(=O)N2CCCCC2Cn2cccn2)c1` (stereo not drawn) yielded an INHIBITION of 14.4%.
For `CCN(CC)Cc1nc2c(o1)CN(C(=O)c1ccncc1F)C2`, the INHIBITION was 3.17%.
With `CC(CN1CCOCC1)NC(=O)c1cc(Cl)c2c(c1)OCO2` (stereo not drawn) the INHIBITION was 29.8%.
With `CC(=O)N1CCC(c2cncc(Oc3ccccc3)n2)CC1` the INHIBITION was 41.5%.
With `O=c1ccc2c([nH]1)CCN(S(=O)(=O)c1ccc3c(c1)OCCO3)C2` the INHIBITION was 26%.
`Cc1nc(C(=O)N2CCc3[nH]nc(Nc4ccccc4)c3C2)co1` was tested, and the INHIBITION was 10.9875%.
`COc1ncc(C2(O)CCN(Cc3cc(F)cc(F)c3)CC2)c(OC)n1` was tested, and the INHIBITION was 39.7%.
`O=C(O)C1(n2ccc(-c3ccco3)n2)CCN(Cc2ccccn2)CC1` was tested, and the INHIBITION was 4.1%.
Compound `CC(=O)N1CC2(CCN(Cc3ccc(Cl)cc3)C2)Cc2ccccc21` (stereo not drawn) has an INHIBITION of 57.3%.
In the case of `Cc1n[nH]c(C)c1NC(=O)CN1CCCC1c1noc(C(C)C)n1` (stereo not drawn), the INHIBITION was 14.1%.
With `COCCCNC(=O)N1CCN(C(=O)c2nsc3ccc(C)cc23)CC1` the INHIBITION was 15.1%.
For `COCCNC(=O)[C@H]1CC[C@@H]2[C@@H](CCN2c2ncc(F)cn2)O1`, the INHIBITION was 0.734%.
For `CCC(C)NC(=O)c1cc(S(N)(=O)=O)c(Br)s1` (stereo not drawn), the INHIBITION was 14%.
`CNC(=O)[C@@]12CCC3(CCN(C(=O)C(C)C)CC3)[C@@H]1CN(S(C)(=O)=O)C2` gave an INHIBITION of 26.3%.
With `Cn1ccc(C(=O)N2CCC(Cc3cccc4ncccc34)C2)n1` (stereo not drawn) the INHIBITION was 23.4%.
`CC(C)(C)CC(=O)NS(=O)(=O)c1ccc(C#N)cc1C(F)(F)F` showed an INHIBITION of 19.2%.
Compound `O=C(NCC(O)COc1ccccc1)Nc1nncs1` (stereo not drawn) has an INHIBITION of 53.1%.
`CC(C)n1cnnc1CN1CCC2(CCCN(C3CCCCC3)C2=O)C1` (stereo not drawn) gave an INHIBITION of -64.1%.
`CC(C)n1cc(CN2CCCN(C(=O)C3CCCN3C)CC2)cn1` (stereo not drawn) gave an INHIBITION of 26.4%.
`CC(C)c1cc(CN2CCNCC2)no1` was tested, and the INHIBITION was 30.8%.
For `Cc1cc(C)n(CC2CCCN2C(=O)c2ccc3c(c2)COC3)n1` (stereo not drawn), the INHIBITION was 51.6%.
`CCCc1nnsc1C(=O)N1CCCC1(C)C(=O)N1CCOCC1` (stereo not drawn) gave an INHIBITION of -53.1%.
`OC1CCN(c2ccnc(NCCN3CCc4ccccc4C3)n2)C1` (stereo not drawn) gave an INHIBITION of 8.38%.
With `CCC(NCCn1cc(C)cn1)C(=O)Nc1cc(C)on1` (stereo not drawn) the INHIBITION was 35.4%.
For `Cc1cncc(C2CCCN(Cc3ccncc3)C2)n1` (stereo not drawn), the INHIBITION was 60.4%.
With `COc1ccc(CN2C[C@@H]3CN(Cc4ccncc4)C[C@@H]3C2=O)cc1` the INHIBITION was -2.35%.
With `CCN(CC)S(=O)(=O)N1C[C@@H](c2ccccc2)[C@H]2[C@H]1CCCCCN2C` the INHIBITION was 51.7%.
`Fc1ccccc1CN1CCC(c2n[nH]c(C3CC3)n2)CC1` gave an INHIBITION of -5.92%.
With `Fc1cccnc1Oc1cc(F)c(CN2CCCC2)c(F)c1` the INHIBITION was 9.84%.
Compound `CCOCc1ccc(CNC2=NCCCN2)cc1` has an INHIBITION of 47.1%.
`Nc1cccc(C2CN(C(=O)CN3CCOCC3)CCO2)n1` (stereo not drawn) was tested, and the INHIBITION was 36%.
Compound `COCC(=O)NCCC(=O)N1CCN(S(=O)(=O)c2ccc(Br)cc2)CC1` has an INHIBITION of 68.4%.
`COCCNC(=O)NCc1ccc(-n2ccc(C(F)(F)F)n2)cc1` showed an INHIBITION of -42.1%.
With `Cc1nn(C)cc1-c1ccnc(N(C)Cc2ccoc2)n1` the INHIBITION was 51.8%.
In the case of `Cc1cccc(CC(=O)Nc2cnn(C3CCOC3)c2)c1` (stereo not drawn), the INHIBITION was -13.6%.
For `Cc1cnn(CCNCC(=O)N(C)C(C)c2ccccc2)c1` (stereo not drawn), the INHIBITION was 19.7%.
With `CCN(CC1CCOC1)C(=O)NCc1nnc2n1CCCCC2` (stereo not drawn) the INHIBITION was 34.4%.
In the case of `Cc1nn(C)c(C)c1C1CCCN1C(=O)c1ccc(N(C)C)nn1` (stereo not drawn), the INHIBITION was -71.1%.
`COc1ccc(NC2CCc3c2[nH]c(=O)n(C2CCCCC2)c3=O)cc1` (stereo not drawn) was tested, and the INHIBITION was 78.4%.
`c1ccc(-c2nnc(CN3CCCC3Cn3cncn3)o2)cc1` (stereo not drawn) was tested, and the INHIBITION was -41.6%.
`CNC(=O)COc1ccc(CNc2cncc(-n3cccn3)n2)cc1` was tested, and the INHIBITION was 23.4%.
Work on `Cc1nc(CN2Cc3nccn3CC(CN3CCCC3)C2)cs1` (stereo not drawn) yielded an INHIBITION of -29.3%.
With `Cc1ccc(C(=O)N2C[C@@H](N3CCN(C)CC3)[C@H]3OCCC[C@H]32)cn1` the INHIBITION was 10.4%.
`Cc1ccccc1NCc1nc2n(n1)CCCCC2` gave an INHIBITION of 34.2%.
`CN(c1ncnc2c1cnn2C)C1CCCN(c2cccnn2)C1` (stereo not drawn) was tested, and the INHIBITION was -12.7%.
With `CC(C)C1CCN(C(=O)NCC(=O)N(C)CC(F)(F)F)CC1` the INHIBITION was 34.2%.
`Cc1ccc2c(n1)N(Cc1cccnc1)CCN(C1CCOCC1)C2` showed an INHIBITION of 64.9%.
`CC(=O)N1CCCC2(C1)CN(C(=O)Cc1ccccc1)CCO2` (stereo not drawn) gave an INHIBITION of 41.6%.
`CC(c1ncc(-c2ccccc2)o1)N1CCN(C(=O)N(C)C)CC1` (stereo not drawn) gave an INHIBITION of 48.2%.
`CC(=O)Nc1nc(C(=O)NC(C)c2ccc(F)cc2)cs1` (stereo not drawn) showed an INHIBITION of -45.2%.
Compound `Cc1ccc(CCCC(=O)N2CCCC(CS(N)(=O)=O)C2)s1` (stereo not drawn) has an INHIBITION of 9.79%.
Compound `Cc1cc(C)c2nc(C)c(C(=O)N3CCC(N4CCCC4)CC3)cc2c1` has an INHIBITION of 31%.
With `COc1cccc(-c2ncc(CN3CC[C@H](CO)[C@@H](O)C3)s2)c1` the INHIBITION was 15.7%.
Work on `CC(=O)NCC(=O)NC1CCc2nccn2C1` (stereo not drawn) yielded an INHIBITION of 40.6%.
With `CC(=O)N1CCCCC[C@@H]2[C@@H]1[C@H](c1cccc(F)c1)CN2C(C)=O` the INHIBITION was 20.1%.
`CN(C(=O)CNC(=O)CC(C)(C)C)C1CCN(c2ccccn2)CC1` showed an INHIBITION of -11.5%.
Compound `CN(C)C(=O)Cn1cc(C(=O)NCCc2ccc(Cl)cc2Cl)nn1` has an INHIBITION of -27.8%.
`Cc1cc(CS(=O)(=O)C(C)C(=O)N(C)c2ccccc2)on1` (stereo not drawn) showed an INHIBITION of 59.4%.
Compound `CC1CCCN(Cc2ccc(CNC(=O)NCc3ccncc3)cc2)C1` (stereo not drawn) has an INHIBITION of 22.5%.
For `O=C(NCC(F)(F)F)C1CSCN1S(=O)(=O)c1cccc(F)c1` (stereo not drawn), the INHIBITION was -16.6%.
For `Nc1nc2c(c(=O)[nH]1)CCN(C(=O)c1ccccc1N1CCCC1)C2`, the INHIBITION was 8.24%.
`CN(C)[C@@H]1CCN(c2ncccn2)[C@H]1Cc1ccncc1` showed an INHIBITION of 26.8%.
`COc1ccccc1C(=O)N1CCCC1c1ncc2c(n1)CCNC2` (stereo not drawn) was tested, and the INHIBITION was 26.3%.
`O=C(C[S+]([O-])Cc1ccc(Cl)cc1Cl)N1CCc2sccc2C1` (stereo not drawn) gave an INHIBITION of 21.8%.
Work on `COc1ccc(CN(C)[C@@H]2CN(C(=O)c3ccccc3)C[C@H]2O)cc1` yielded an INHIBITION of 25.6%.
Work on `Cc1cc(C)c2nc(CN(C)C(C)c3ccncn3)cc(O)c2c1` (stereo not drawn) yielded an INHIBITION of -33.3%.
`O=S(=O)(CCN1CCc2c(ncn2C2CC2)C1)c1ccccc1` was tested, and the INHIBITION was -11.4%.
`N#Cc1cccc(CN2C(=O)c3ccccc3CS2(=O)=O)c1` was tested, and the INHIBITION was -0.85%.
